# Screens deposited in PubChem BioAssay by National Center for Advancing Translational Sciences (NCATS).
# SW480 rerep: A quantitative high throughput screen for small molecules that induce DNA re-replication in SW480 colon adenocarcinoma cells; SW480 DNA re-replication, Hoechst DNA content imaging, 48 h; Potency, µM (titrated, usually from 46.1 µM), most hits filed as activators; actives 1.8% (n = 340,000); also: nearly all actives have a fitted effect of over 55% in size
#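 Cells (250 per well) received 23 nL compound or DMSO by pin tool and were kept 48 hr at 37 C, 5% CO2. Nuclei were then stained with Hoechst for 40 min and scanned for DNA content.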
# MCF10A rereplic: A quantitative high throughput screen for small molecules that induce DNA re-replication in MCF 10a normal breast cells; Potency, µM (highest dose often 46.1 µM), actives largely listed as activators; actives 2.9% (n = 350,000); MCF 10A DNA re-replication, Hoechst nuclear intensity, 48 h; also: nearly all actives have a fitted effect of over 50% in size
# Giardia kill: Small Molecules that selectively kill Giardia lamblia: qHTS | Giardia lamblia trophozoite viability | AID 540267, 2011 | activity change, % at 7.66 µM, hits read low | actives 0.15% (n = 340,000); in the data active = activity change below about -80%; inconclusive = between about -30% and that limit;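 also: parasites exposed to compound for two days anaerobically before the ATP read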
#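 ATP-content bioluminescence gauges trophozoite survival. Cells (100/well) receive compound and incubate anaerobically for 48 hrs at 37 deg C; detection reagent follows for 15-30 min at room temperature.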
# uPA generation: qHTS for Inhibitors of Cell Surface uPA Generation | Potency, µM (series often up to 38.3 µM), hits mostly inhibitors | cell surface uPA generation assay, qHTS | actives 0.31% (n = 330,000); active = well fitted inhibition curve with a large enough effect; inconclusive = small, poorly fitted or top-dose-only effect; inactive = no such curve, though single readings can be large or run the other way; tested in mouse RAW 264.7 cells; also: nearly all actives have a fitted effect of over 55% in size
# Numbers stand for hits; – = inactive; ? = inconclusive; · = no result shown; [ ] = another dose, or the depositor's remark. Sampled rows, rich in hits. Any-hit rate of the full collection: about 4.3%. Unless noted, calls follow the shape of the dose curve; as a rule, active = well fitted activation curve with a large enough effect; inconclusive = small, poorly fitted or top-dose-only effect; inactive = no such curve, though single readings can be large or run the other way.
SMILES,SW480 rerep,MCF10A rereplic,Giardia kill,uPA generation
Cc1cc(=O)oc2cc3c(cc12)OCCN3,?,8.2µM,–,–
CN(Cc1ccccc1)C(=O)c1ccc(S(=O)(=O)N(C)c2ccccc2)cc1,–,–,–,?
CC(C)(C)OC(=O)N[C@H](C(=O)OC(C)(C)C)c1ccccc1,–,–,–,–
COc1cc(/C=N/Nc2ccc([N+](=O)[O-])cn2)cc(OC)c1O,16µM,21µM,–,–
Cc1ccc(C)c(N2CCN(C(=O)c3csc4ccccc34)CC2)c1,–,16.4µM,–,–
CC(NC(=O)C1CCN(C(=O)c2ccc(F)cc2)CC1)c1ccc(S(N)(=O)=O)cc1 (stereo unspecified),–,–,–,–
CC(Oc1ccc2oc3ccccc3c2c1)C(=O)NC12CC3CC(CC(C3)C1)C2 (stereo unspecified),?,16.4µM,–,–
CCn1c2ccccc2c2cc(C3N=C(N)Nc4nc5ccccc5n43)ccc21 (stereo unspecified),–,21µM,–,–
COCCN1C(=O)c2[nH]nc(-c3ccccc3O)c2C1c1ccc(OCc2ccccc2)c(OC)c1 (stereo unspecified),·,·,–,·
CN(CC(=O)Nc1cccc(F)c1)C(=O)c1cccc(S(=O)(=O)N2CCN(c3ccc(F)cc3)CC2)c1,–,–,–,?
C/C(CCN1CCCCc2nc(C)c(C)cc21)=N\OC[C@@H](O)[C@H]1O[C@@H]2OC(C)(C)O[C@@H]2[C@H]1O,–,–,·,·
CN(C)c1ccc(/C=N/N(CCO)C2=NS(=O)(=O)c3ccccc32)cc1,–,–,–,–
COc1ccc(O)c(/C=N/NC(=O)CCC(=O)Nc2cccc(C)c2)c1,5.8µM,?,–,–
CC1CCC(C(C)C)C(OC(=O)COC(=O)c2cc(O)ccc2N)C1 (stereo unspecified),26µM,23µM,–,–
COc1cccc(-c2csc(N3CCN(C(=O)C4CCCCC4)CC3)n2)c1,–,14.6µM,–,–
Nc1nc(=S)c2n[nH]nc2[nH]1,·,·,–,·
CCN(CC)CCCC(C)NC(=O)c1c(NC(=O)c2ccccc2)sc2c1CCCC2 (stereo unspecified),?,4.6µM,–,?
N#Cc1ccc(C#Cc2ccc3oc4ccccc4c(=O)c3c2)cc1,–,–,–,–
O=C1/C(=C/c2ccc([N+](=O)[O-])cc2)C=C(c2ccccc2)N1c1ccc(O)cc1,?,18µM,–,·
O=[N+]([O-])c1ccc(/C=[N+](\[O-])[C@@H]2CCCC[C@@H]2/[N+]([O-])=C/c2ccc([N+](=O)[O-])o2)o1,2.9µM,23µM,-82,–
CCCCC(=O)Nc1ccc(C2C(=O)c3ccccc3C2=O)cc1,–,–,?,–
CC(C)C(=O)N1CCN(CCN2C(=O)c3cccc4cccc(c34)C2=O)CC1,–,–,–,–
O=C(Nc1ccc2oc(=O)ccc2c1)c1ccccc1[N+](=O)[O-],–[1.84 µM],–,–,–
O=C(Nc1ccc2nc(-c3ccccc3)[nH]c2c1)c1ccco1,–,–,–,–
CCOC(=O)/C=C/C(=O)N1CCN(C(=O)/C=C/C(=O)OCC)CC1,?,14.6µM,–,–
SMILES,SW480 rerep,MCF10A rereplic,Giardia kill,uPA generation
c1ccc2c(c1)[nH]c1ccccc12,–,–,–,–
CC(C)C[C@H](NC(=O)OC(C)(C)C)c1nnc(SCc2ccccc2)o1,2.6µM,–[0.0737 µM],–,–
Cc1ccc(/C=C/c2nc3ccccc3c(=O)[nH]2)cc1,?,?,-90,?
COc1cc(C2CC(c3cccs3)=NN2C(=O)CCl)ccc1OC(F)F (stereo unspecified),–,16µM,–,–
O=C(O)c1cc2ccccc2cc1Nc1ccccc1,?,–,–,–
NCCN(Cc1ccc(Cl)c(Cl)c1)c1ccc(Br)cn1,·,·,–,·
COC(=O)c1c(NC(=S)NN2CCOCC2)sc2c1CCCC2,–,–,–,–
CCOC(=O)c1[nH]c(C)c(C(=O)Nc2ccc(F)cc2)c1C,–,–,–,–
COc1cc(OC)nc(Oc2ccccc2C=O)n1,–,16.4µM,–,–
Cc1ccc(S(=O)(=O)N2CCN(C(=O)COC(=O)CCOc3ccccc3C)CC2)c(C)c1,–,–,–,–
O=C(Nc1ccccc1)c1sc(N2CCOCC2)nc1-c1ccccc1,–,–,–,–
O=C1C=CC[C@H](/C=C/C[C@@H](O)C[C@H](O)CCc2ccccc2)O1,?,–,–,10µM
CC(/C=C/c1ccc(C)o1)=C\C(=O)O,–,23µM,–,–
CC[n+]1c(C)cc(C)n1-c1ccccc1,–,–,–,–
CN(C)c1ccc2c(c1)OC(N)=C(C#N)C2c1cccc(F)c1 (stereo unspecified),?,4.11µM,–,·
c1ccc2c(-c3csc(-c4ccncc4)n3)c[nH]c2c1,20.6µM,?,–,?
O=C(N/N=C\c1ccc(Cl)s1)C1COc2ccccc2O1 (stereo unspecified),16µM,?,–,?
CCCn1c(C(C)Nc2nc(-c3ccc(Cl)c([N+](=O)[O-])c3)cs2)nc2ccccc21 (stereo unspecified),–,?,–,–
Cc1nn2c(COc3ccc(NC(=O)c4ccccc4Cl)cc3)nnc2c2ccccc12,8.2µM,2.9µM,–,–
NC1=NC(=O)/C(=C\c2ccc(-c3ccc(Cl)cc3)o2)S1,?,7.3µM,?,–
Cn1c2ccccc2c(=O)c2ccc(C#Cc3ccccn3)cc21,–,?,–,–
Cc1cc(C(=O)N/N=C/c2ccc(C)o2)c2ccccc2n1,5.8µM,1.8µM,–,–
O=C1NC(=O)N2CCSC2(Cc2ccccc2)N1 (stereo unspecified),–,–,–,–
Cc1cc(C)cc(C(=O)N/N=C/c2ccoc2)c1,–,–,–,–
C=C(C)COc1ccc(-c2[nH]ncc2-c2ccc(Br)cc2)c(O)c1,21µM,9.2µM,–,–
COc1cccc(OC)c1C(=O)NC(C)C12CC3CC(CC(C3)C1)C2 (stereo unspecified),–,–,–,–
Cc1cc(-n2c(SCC(=O)Nc3ccc(F)c(F)c3)nc3n[nH]c(C)c3c2=N)ccc1Cl,?,2.3µM,–,?
COC(=O)c1cc(C(=O)OCC(=O)NNC(=O)c2cccs2)cc([N+](=O)[O-])c1,2.9µM,–,–,–
